The source made the active and inactive calls.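 How the source made its calls, unless noted: active means inhibition at or above 50% at 10 µM; inactive means inhibition below 50%.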
What was measured:
[1] = inhibitors of TNFa-induced NFkB p65 translocation, primary screen, imaging, HUVEC, MLSMR starter and 10KST1 sets (AID 438;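 active means inhibition above 20% together with a positive visual image hit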;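 further: compound added about 3h40 before a 20 min TNFalpha stimulation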;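 on inhibition: signal is the nuclear over cytoplasmic p65 intensity ratio per well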); settings: HUVEC TNFa-induced p65 nuclear translocation; cell count: measured here: nuclei count (cytotoxicity indicator), at 2.08 µM; inhibition: at 2 µM, stronger effect = higher value, 0% TNFa-plus-vehicle, 100% no-TNFa wells
[2] = reduction of polyQ htt aggregates in cells – imaging, exon1htt(103Q)mCFP cells, high-content imaging, primary screen (AID 483;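 active means visual image review flags a hit and inhibition of aggregation exceeds 20%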;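 further: compound exposure lasted 3 days before fixation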;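 on nuclei count: percent of the per-plate median nuclei count of sample wells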); settings: exon1htt(103Q)mCFP cell line, aggregate imaging, at 2 µM; inhibition of aggregation: stronger effect = higher value; nuclei count: measured here: cell count, toxicity
[3] = endothelial E-selectin expression blockers – imaging, HUVEC, immunofluorescence, MLSMR starter and 10KST1 sets, primary screen (AID 487;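 active means visually confirmed hit in the image check and inhibition above 20%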;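 on inhibition: signal is fraction of cell area covered by stained E-selectin grains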;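 on nuclei count: 100% = median nuclei count of all wells on the same plate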); settings: HUVEC TNFalpha-induced E-selectin immunofluorescence imaging, at 2 µM; inhibition: stronger effect = higher value; nuclei count: measured here: cell number, toxicity
[4] = target: Voltage-gated potassium channel subunit beta-2 (Rattus norvegicus) (UniProt P62483); assay: inhibitors of rat Kvbeta2 reductase activity – biochemical, NADPH fluorescence, primary screen (AID 622;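 active means fluorescence slope higher than the sample average by over 3 SD, cut at about -0.22 in these data, passing the limit was not always enough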;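 further: slope of raw intensity against log time taken from 70 to 1610 s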); settings: recombinant KvBeta, 4-cyanobenzaldehyde reduction, at 10 µM, stronger effect = higher value
Sequence of Voltage-gated potassium channel subunit beta-2 (Rattus norvegicus) (P62483 whole entry, looked up): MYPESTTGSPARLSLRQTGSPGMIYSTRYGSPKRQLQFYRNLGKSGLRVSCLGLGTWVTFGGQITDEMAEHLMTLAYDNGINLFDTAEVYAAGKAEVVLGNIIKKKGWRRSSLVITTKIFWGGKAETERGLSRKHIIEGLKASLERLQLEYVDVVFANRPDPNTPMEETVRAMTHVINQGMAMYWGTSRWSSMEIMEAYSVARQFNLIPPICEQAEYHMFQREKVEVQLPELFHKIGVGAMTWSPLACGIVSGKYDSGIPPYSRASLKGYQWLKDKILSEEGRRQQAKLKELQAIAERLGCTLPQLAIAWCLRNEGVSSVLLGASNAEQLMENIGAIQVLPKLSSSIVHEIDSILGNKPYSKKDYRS

[5] = target: Voltage-gated potassium channel subunit beta-2 (Rattus norvegicus) (UniProt P62483); assay: enhancers of rat Kvbeta2 NADPH turnover – biochemical, NADPH fluorescence, primary screen (AID 623;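 active means NADPH fluorescence slope more negative than the mean of all samples by about 3 SD, 99.7% confidence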;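 further: fluorescence intensity change per second fitted from 20 to 320 s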); settings: Recombinant KvBeta, NADPH fluorescence decrease slope, 10 min; at 10 µM; stronger effect = lower value
[6] = target: Alpha-2C adrenergic receptor (Homo sapiens) (UniProt P18825); assay: compounds altering alpha2C-coupled GIRK flux – cell-based, HEK293 alpha2C/GIRK1/2, thallium flux, primary screen (AID 624;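 active means fluorescence slope after compound addition differing from the mean of all screened samples at 99.7% confidence, in either direction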;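 further: slope of fluorescence ratio to pre-addition baseline per second over 15 to 24 s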); settings: thallium flux BTC fluorescence, at 10 µM, actives lie on both sides
Sequence of Alpha-2C adrenergic receptor (Homo sapiens) (P18825 whole entry, looked up): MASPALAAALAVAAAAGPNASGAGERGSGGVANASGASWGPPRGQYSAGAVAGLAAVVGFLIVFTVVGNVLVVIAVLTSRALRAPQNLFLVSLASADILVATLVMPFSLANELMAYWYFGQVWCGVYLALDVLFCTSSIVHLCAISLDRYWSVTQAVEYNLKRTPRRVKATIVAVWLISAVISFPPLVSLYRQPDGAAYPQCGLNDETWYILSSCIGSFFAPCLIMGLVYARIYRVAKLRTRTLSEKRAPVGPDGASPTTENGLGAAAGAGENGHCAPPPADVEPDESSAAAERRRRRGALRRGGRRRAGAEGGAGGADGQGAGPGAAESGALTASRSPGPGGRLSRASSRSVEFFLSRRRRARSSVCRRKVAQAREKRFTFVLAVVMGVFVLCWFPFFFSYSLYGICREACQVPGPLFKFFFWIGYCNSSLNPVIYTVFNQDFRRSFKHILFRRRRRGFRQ

[7] = blockers of RIG-like receptor reporter activation – cell-based, Sendai virus stimulus, luciferase, 10K MLSCN set, TLR/RLR signaling modifier project, primary screen (AID 602276); settings: HEK293 RL24 IRF3 luciferase reporter, at 10 µM, stronger effect = higher value;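 further: firefly luciferase from ISG56 promoter only with Renilla not read in this screen; 0% = Sendai virus plus DMSO and 100% = medium plus DMSO without virus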
[8] = TLR3 IRF3 reporter activation blockers – cell-based, poly I:C stimulus, luciferase, 10K MLSCN set, primary screen (AID 602277;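 active means inhibition of the reporter signal at or above 50%; inactive means inhibition below 50%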); settings: HEK293-TLR3 RL24 IRF3 luciferase reporter, at 10 µM, stronger effect = higher value

Structure (SMILES)	cell count [1]	inhibition [1]	inhibition of aggregation [2]	nuclei count [2] [%]	inhibition [3]	nuclei count [3] [%]	fluorescence slope [4]	NADPH fluorescence slope [5]	slope [6]	inhibition [7]	inhibition [8]
COc1ccc(C)cc1S(=O)(=O)N(CC(=O)O)c1ccccc1	343	8.1% (inactive)	-8% (inactive)	91.3	-90.2% (inactive)	144	-0.454 (inactive)	7.5e-06 (inactive)	0.00642 (inactive)	34.7% (inactive)	21% (inactive)
COc1ccc(CCNC(=O)C2CC(=O)N(c3ccccc3)C2)cc1OC (stereo not given)	336	-2.5% (inactive)	-5.4% (inactive)	102	22.4% (inactive)	109	-0.452 (inactive)	8.4e-07 (inactive)	0.00653 (inactive)	16.9% (inactive)	25.7% (inactive)
CCN1C(=O)c2ccccc2S(=O)(=O)c2ccc(C(=O)NCc3cccnc3)cc21	804	-6.4% (inactive)	-35.7% (inactive)	107	-50.1% (inactive)	129	-0.569 (inactive)	-4.8e-05 (inactive)	0.00634 (inactive)	-13.6% (inactive)	1.79% (inactive)
C=CCN1C(=O)C2(/C(=C(\O)c3ccc4c(c3)OCCO4)C(=O)C(=O)N2CCCOC)c2ccccc21 (stereo not given)	390	8.6% (inactive)	0.7% (inactive)	104	-37.2% (inactive)	128	-0.465 (inactive)	-1.1e-05 (inactive)	0.00507 (inactive)	20.5% (inactive)	21.2% (inactive)
O=C(CCS(=O)(=O)c1cccc2nsnc12)N1CCN(Cc2ccc3c(c2)OCO3)CC1	582	4.1% (inactive)	-47.2% (inactive)	53.4	-84.7% (inactive)	97.8	-0.533 (inactive)	-4.8e-05 (inactive)	0.00459 (inactive)	2.36% (inactive)	14.2% (inactive)
O=C(NC1CC1)C1CCN(c2ccc(S(=O)(=O)N3CCOCC3)cc2)CC1	735	-4.1% (inactive)	-4.3% (inactive)	110	-14.8% (inactive)	101	-0.476 (inactive)	-5e-06 (inactive)	0.00268 (inactive)	-7.23% (inactive)	20.7% (inactive)
O=C(NCC(c1cccnc1)N1CCOCC1)c1cccs1 (stereo not given)	357	9.8% (inactive)	-3.5% (inactive)	97.5	-81% (inactive)	123	-0.414 (inactive)	-1.2e-05 (inactive)	0.00412 (inactive)	5.49% (inactive)	10.9% (inactive)
COc1ccc(CCNc2oc(COc3ccc(F)cc3)nc2C#N)cc1	407	-9.8% (inactive)	8.7% (inactive)	88.8	17% (inactive)	74.8	-0.608 (inactive)	-3.3e-06 (inactive)	0.00681 (inactive)	15.6% (inactive)	23.5% (inactive)
O=C(OCc1ccc2c(c1)OCO2)c1ccc(S(=O)(=O)N2CCCCC2)cc1	732	4.4% (inactive)	-6.1% (inactive)	102	83.3% (active)	87.7	-0.415 (inactive)	-5.1e-05 (inactive)	0.00821 (inactive)	7.08% (inactive)	9.8% (inactive)
CCCN1CCN(CCCNC(=O)C2CCCN(c3nc4ccc(OCC)cc4s3)C2)CC1 (stereo not given)	513	-14% (inactive)	23.6% (inactive)	121	-18.5% (inactive)	119	-0.398 (inactive)	-4.5e-05 (inactive)	0.00402 (inactive)	-9.58% (inactive)	-10.2% (inactive)
CCOC(=O)c1ccc2[nH]c3c(c2c1)CN(C)CC3	686	-1.3% (inactive)	28.7% (inactive)	73.1	-29.4% (inactive)	114	-0.543 (inactive)	-5.6e-05 (inactive)	0.00602 (inactive)	5.79% (inactive)	21.3% (inactive)
COc1ccc(-c2nnn(CC(=O)c3ccc4c(c3)OCCO4)n2)cc1OC	507	-17.7% (inactive)	-8.1% (inactive)	122	17.9% (inactive)	126	-0.48 (inactive)	-4.4e-05 (inactive)	0.00479 (inactive)	19.3% (inactive)	19.3% (inactive)
COc1ccccc1N1C(=O)CCC1(C#N)c1ccccc1 (stereo not given)	567	6.9% (inactive)	-0.9% (inactive)	87.7	-30.3% (inactive)	72.2	-0.62 (inactive)	6e-06 (inactive)	0.0062 (inactive)	-5.14% (inactive)	9.48% (inactive)
O=C(c1ccco1)N1CCN(CC2CC3C=CC2C3)CC1 (stereo not given)	269	-10.4% (inactive)	-30.9% (inactive)	7.7	-30.7% (inactive)	106	-0.509 (inactive)	2.8e-05 (inactive)	0.00614 (inactive)	-7.24% (inactive)	-20% (inactive)
Cc1onc(-c2ccccc2Cl)c1C(=O)Nc1cccnc1	286	-2.3% (inactive)	1.8% (inactive)	106	-78.5% (inactive)	148	-0.452 (inactive)	2.6e-05 (inactive)	0.00566 (inactive)	0.844% (inactive)	32.2% (inactive)
CCOCCCNC(=O)C(NC(=O)c1ccccn1)c1ccc(C)cc1 (stereo not given)	314	-13.4% (inactive)	2.7% (inactive)	116	-18.5% (inactive)	111	-0.592 (inactive)	-4e-05 (inactive)	0.00635 (inactive)	15.1% (inactive)	18.1% (inactive)
O=[n+]1c2c(n([O-])c3cc(F)c(N4CCCC4)cc31)CCC2	709	-9.4% (inactive)	3% (inactive)	78.5	-98.9% (inactive)	123	-0.574 (inactive)	-5.8e-06 (inactive)	0.00378 (inactive)	0.0339% (inactive)	0.593% (inactive)
COCCN(C(=O)CCC(=O)Nc1ccccn1)C(C(=O)NC1CCCC1)c1ccc(OC)cc1 (stereo not given)	528	-26.5% (inactive)	16.1% (inactive)	105	-44.5% (inactive)	92	-0.395 (inactive)	-9e-05 (inactive)	0.00514 (inactive)	1.15% (inactive)	23.2% (inactive)
CCCC1(C(=O)OCC)NC(c2ccc(N(C)C)cc2)C2C(=O)N(c3ccc(F)cc3)C(=O)C21 (stereo not given)	505	-10% (inactive)	30.1% (inactive)	69.8	1.4% (inactive)	134	-0.398 (inactive)	1e-06 (inactive)	0.00411 (inactive)	8.99% (inactive)	23.9% (inactive)
CCCCC(=O)NCCc1cc2c(C)ccc(C)c2[nH]c1=O	699	-1% (inactive)	-22.4% (inactive)	105	-13.4% (inactive)	102	-0.552 (inactive)	-3.7e-05 (inactive)	0.00563 (inactive)	10.6% (inactive)	22.7% (inactive)
